Growth data for 40 compounds are collected here from PubChem BioAssay (NCI).

About 83,000 compounds went through this panel and 20% of them were active in at least one assay; those are over-represented in the sample as a whole.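 Assay: single dose, 48 h. Readout: percent growth (0 = no net growth; negative = cell death). Active: <10.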 Unmarked numbers belong to inactive results. Calls of active or inactive are those of the source.

This experiment deals with MDA-MB-468 breast. The experiment is described as follows: NCI-60 one-dose screen, 48 h (100 = growth as untreated, 0 = no growth, -100 = all killed). Conditions: 10 µM unless noted.
Consider `CCOC(=O)c1c(C)n(-c2ccc(Cl)cc2)c2ccc(OC(=O)/C=C/c3ccccc3)cc12`, for which the growth is 22.9%.
For the compound `O=C1c2cccc3cccc(c23)C(=O)N1CCCCCCCCCCN1C(=O)c2cccc3cccc(c23)C1=O`, the growth was 112%.
Regarding `Nc1nc(Nc2ccc(OCc3cccc(F)c3)cc2)c2c(n1)[nH]c1ccc(O)cc12`, the growth was -17.2% (active).
For `COc1ccc2c(c1)Oc1nc(N)c(C#N)c(N)c1C2Sc1ccc(C)cc1` (stereo not given), the growth was -45.8% (active).
For `C[N+]1(CCCCC[N+]2(C)CCCC2)CCCC1`, the growth is 117%.
`CCO/C=N/C1=C(C#N)C(c2ccc(F)cc2)c2sc3c(CC)cccc3c2O1` (stereo not given): the growth is 7.27% (active).
On to `CN(C)c1ccc(-c2ccc(-c3ccc(C(=N)N)cn3)o2)cc1`, for which the growth was -64.4% (active).
Turning to `CN1CCN(c2ccc3cc(-c4nc5ccccc5[nH]4)c(=O)oc3c2)CC1`, the growth was 68.3%.
Then `CCc1ccc2nc(NC(=O)Cc3csc(NC(=O)c4ccco4)n3)sc2c1`, with -54.2% (active).
With `COc1ccc(/C(=N\N=C(N)N)c2ccc(Cl)cc2)cc1OC`, the growth is 52.8%.
To `Fc1cc2[nH]ncc2c2c3c(c(-c4cn[nH]c4)nc12)CCCC3` belongs -22.4% (active).
In the case of `O=c1[nH]nnc2c1ncn2C1OC(CO)C(O)C1O` (stereo not given), the growth is 40.1%.
`O=C(Cn1ccc(=O)[nH]c1=O)c1ccc([N+](=O)[O-])o1`: the growth is 44.4%.
With `COc1cc(C2CC(c3cccc(Nc4ccncc4)c3)=NN2c2cc(Cl)cc(Cl)c2)cc(OC)c1OC` (stereo not given), the growth is -11.9% (active).
For the compound `Cn1ccnc1C(=O)/C=C/c1ccc(CNC(=O)c2c(F)c(F)c(F)c(F)c2F)cc1`, the growth was 26.8%.
On to `CC(C)=CCc1c(O)c(CC=C(C)C)c2c(c1O)C(=O)C1=C[C@@H]3C[C@H]4C(C)(C)O[C@@](C/C=C(\C)C(=O)O)(C3=O)[C@@]14O2`, for which the growth is -45.1% (active).
With `NC(=NCCCOc1ccc(F)cc1)Nc1ccc(I)cc1`, the growth is 27.8%.
Consider `Fc1ccc(-c2nc(Nc3ccc(-c4nc5ccccc5[nH]4)cc3)nc(N3CCOCC3)n2)cc1`, for which the growth is -84% (active).
As for `COc1ccc(/C=C(\C#N)c2cc(OC)c(OC)c(OC)c2)cc1`, the growth was -10.8% (active).
Take `CCCCCCCCCCOC(C)=O`: the growth was 110%.
For `COc1cc2c(cc1OC)C(=O)OC2`, the growth is 97.1%.
Consider `Nc1nc(N)c2cc(S(=O)(=O)c3cccc(C(F)(F)F)c3)ccc2n1`, for which the growth is 38.9%.
Regarding `Cc1nnc(/N=C2\NC(=O)/C(=C/c3ccsc3)S2)s1`, the growth was 110%.
To `Cc1nc(N)sc1-c1ccnc(Nc2ccc(N3CCOCC3)cc2)n1` belongs 34.1%; to `N#CC1=C(NC=O)Oc2c(ccc3ccccc23)C1c1ccccc1` (stereo not given), 12%.
Turning to `O=C(Nc1nc2cc(C(=O)N3CCN(C(c4ccccc4)c4ccccc4)CC3)ccc2o1)c1ccc(NC2CCCCC2)c([N+](=O)[O-])c1`, the growth is 75.2%.
Take `Cc1cc(O)c(C2=NN(c3ccc(S(N)(=O)=O)cc3)C(c3ccccc3Cl)C2)cc1Cl` (stereo not given): the growth is 28.9%.
For the compound `NC(N)=N/N=C/c1ccc(-c2ccc(-c3ccc(Cl)cn3)s2)cc1`, the growth was 94.4%.
With `COc1ccc(C2CC(n3ccnc3)c3cc(OC)c(OC)c(OC)c32)cc1O` (stereo not given), the growth was 78.6%.
Turning to `COc1ccccc1S(=O)(=O)Nc1ccc2c3c(cc(-c4cnn(C5CC5)c4)nc13)C(=O)N2C`, the growth is 50.9%.
For the compound `NC(N)=Nc1cc2ccccc2c2ccccc12`, the growth was 54.4%.
To `Clc1cccc(CNc2c3ccccc3nc3ccccc23)c1` belongs -18.4% (active); to `C=C1C(=O)O[C@H]2[C@H]1CC/C(COC(=O)CCCCCCCCC(=O)OC/C1=C/CC[C@@]3(C)O[C@H]3[C@H]3OC(=O)C(=C)[C@@H]3CC1)=C\CC[C@@]1(C)O[C@@H]21`, -32.7% (active); to `COc1cc(-c2ccc(-c3ccc(C(=N)N)s3)s2)cc(OC)c1OC`, 23.8%.
Consider `COc1cccc(-c2nc(-c3ccc(NS(=O)(=O)c4ccccc4)cc3)[nH]c2-c2ccnc(Br)c2)c1`, for which the growth was 18.3%.
Take `CCCOC(=O)c1ccc([N+](=O)[O-])o1`: the growth was 113%.
With `O=C(CCCCCCC(=O)Nc1ccc2c(c1)/C(=C/c1ccc[nH]1)C(=O)N2)NO`, the growth was 22.9%.
Take `O=C(NCc1cn(Cc2cccc(Oc3ccccc3)c2)nn1)c1cccnc1Nc1ccccc1`: the growth was 18.1%.
Turning to `COC(=O)/C=C\C(=O)OC`, the growth was 112%.
Consider `CCOC(=O)C(=O)C=P(c1ccccc1)(c1ccccc1)c1ccccc1`, for which the growth was 114%.
